PubChem BioAssay

These compounds were tested against Torsin-1A (Homo sapiens) (UniProt O14656) (assay: small-molecule binders of mutant TOR1A in lysate, primary screen, cell lysate, small-molecule microarray, COS7 lysate, 635/667 nm fluorescence (AID 1150;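 also: score pools 667 nm emission and signal to noise measuring lysate protein binding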)). Conditions: COS7 hTOR1A mutant lysate, 635 nm fluorescence, higher = more signal.
Torsin-1A (Homo sapiens), sequence (O14656 whole entry, looked up): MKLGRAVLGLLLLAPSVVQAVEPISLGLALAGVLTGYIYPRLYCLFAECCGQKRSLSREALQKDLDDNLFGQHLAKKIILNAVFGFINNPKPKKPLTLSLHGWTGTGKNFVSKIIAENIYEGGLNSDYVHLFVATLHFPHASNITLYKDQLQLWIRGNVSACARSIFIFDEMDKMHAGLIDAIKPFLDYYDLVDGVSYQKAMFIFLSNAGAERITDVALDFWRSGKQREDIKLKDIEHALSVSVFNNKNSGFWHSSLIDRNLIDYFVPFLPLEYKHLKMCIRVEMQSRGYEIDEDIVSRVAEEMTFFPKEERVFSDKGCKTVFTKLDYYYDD
O=C1O[C@@H](c2ccccc2)[C@@H](c2ccccc2)N2[C@@H](c3ccccc3OCCO)[C@]3(C(=O)Nc4ccccc43)[C@@H](C(=O)NC[C@H](O)c3ccccc3)[C@H]12 was tested, and the composite z-score was 0.297.
COCCOC(=O)N1C(=O)[C@@]2(c3cc(C#CC4=CCCCC4)ccc31)[C@H](c1ccccc1OCCO)N1[C@H](c3ccccc3)[C@H](c3ccccc3)OC(=O)[C@H]1[C@@H]2C(=O)N1CCc2cc(OC)c(OC)cc2C1 showed a composite z-score of 0.536.
Cc1ccc(S[C@]2(C(=O)NC3CC3)CC(=O)N(Cc3ccccc3Cl)[C@@H]2c2ccc(CO)cc2I)cc1 gave a composite z-score of 1.01.
For CC(C)CN1C(=O)[C@@]2(Cc3ccccc31)c1ccccc1C(=O)N(Cc1ccccc1C(F)(F)F)[C@H]2c1ccc(CO)cc1, the composite z-score was -0.727.
In the case of CCCN1C(=O)[C@]2(Cc3ccccc3)N=C(c3ccc(OCCCO)cc3)O[C@@H]2c2ccccc21, the composite z-score is reported as 0.773.
With C[C@]1(C(=O)NC2CC2)c2ccccc2C(=O)N(Cc2ccc(OC(F)(F)F)cc2)[C@H]1c1ccc(CO)cc1 the composite z-score was 0.398.
NC(=O)NCC#Cc1ccc2c(c1)[C@]1(C(=O)N2)[C@H](C(=O)O)[C@H]2C(=O)O[C@H](c3ccccc3)[C@H](c3ccccc3)N2[C@@H]1c1ccccc1OCCO gave a composite z-score of 0.651.
In the case of Cc1ccc(S[C@]2(C(=O)NCCN3CCOCC3)CC(=O)N(Cc3ccccc3C(F)(F)F)[C@@H]2c2ccc(CO)cc2I)cc1, the composite z-score is reported as -0.38.
Cc1ccc(S[C@]2(C(=O)NCc3ccccc3)CC(=O)N(C(C)C)[C@@H]2c2ccc(CO)cc2I)cc1 was tested, and the composite z-score was -0.609.
NC(=O)NCC#Cc1ccc2c(c1)[C@]1(C(=O)N2)[C@H](C(=O)Nc2nc3ccccc3s2)[C@H]2C(=O)O[C@H](c3ccccc3)[C@H](c3ccccc3)N2[C@@H]1c1ccc(O)cc1 showed a composite z-score of -0.216.
O=C1NC(=O)C2C1C=CC(C(O)c1ccc(Br)cc1)N2Nc1ccccn1 (stereo unspecified) gave a composite z-score of 0.301.
[N-]=[N+]=Nc1ccccc1[C@H]1OC(c2ccc(OCCCO)cc2)=N[C@@]1(CCS(=O)(=O)c1ccccc1)C(=O)N1CCCCC1 gave a composite z-score of 1.01.
Work on CC(C)C(CO)N1C(=O)[C@]2(C)C3C(=O)OCCC/C=C\[C@H]3OC23C=CCN(c2ccc(Cl)cc2)C(=O)[C@@H]13 (stereo partly specified) yielded a composite z-score of -0.856.
For C=C[C@@H](C)[C@H](OC(=O)Nc1ccc(SC)cc1)c1ccc(OCCO)cc1, the composite z-score was 0.695.
In the case of [N-]=[N+]=NCc1ccccc1C[C@@]1(C(=O)NCCN2CCOCC2)N=C(c2ccc(OCCCO)cc2)O[C@@H]1c1ccccc1N=[N+]=[N-], the composite z-score is reported as 1.73.
In the case of CC(=O)N1Cc2ccccc2C[C@]2(N=C(c3ccc(OCCCO)cc3)O[C@@H]2c2ccccc2)C1=O, the composite z-score is reported as 0.297.
With O=C1c2ccccc2[C@](Cc2ccccc2I)(C(=O)NCCN2CCOCC2)[C@H](c2ccc(CO)cc2)N1Cc1ccccc1 the composite z-score was 0.802.
Compound Cc1ccc(S[C@]2(C(=O)NC(C)C)CC(=O)N(Cc3ccccc3C(F)(F)F)[C@@H]2c2ccc(CO)cc2I)cc1 has a composite z-score of -1.17.
CCOC(=O)[C@H]1C/C=C/C[C@H](C(=O)OCC)C(=O)O[C@H]2[C@@H](OC)O[C@H](CO)[C@@H](OC(=O)Nc3ccc(OC)cc3)[C@@H]2OC1=O gave a composite z-score of 1.64.
For C[C@]1(C(=O)NCCN2CCOCC2)c2ccccc2C(=O)N(Cc2ccc(OC(F)(F)F)cc2)[C@H]1c1ccc(CO)cc1, the composite z-score was 0.853.
C=CC[C@]1(C(=O)N(C)C)N=C(c2ccc(OCCCO)cc2)O[C@H]1c1ccccc1N=[N+]=[N-] gave a composite z-score of 0.696.
COc1ccc([Si](C)(C)[C@H]2[C@H](CCO)O[C@@]3(C(=O)N(Cc4cccc(N5CCCCC5=O)c4)c4ccccc43)[C@@H]2C)cc1 gave a composite z-score of 0.299.
C=CC[C@H](OC(=O)Nc1ccc(OC)cc1)c1ccc(O)c2ccccc12 was tested, and the composite z-score was 0.696.
Compound CC(C)N1CC=CC23O[C@@H]4C=CCOC(=O)[C@@H]4[C@H]2C(=O)N(C(C)CO)[C@@H]3C1=O (stereo partly specified) has a composite z-score of -1.43.
For COCCOC(=O)N1C(=O)[C@@]2(c3cc(C#CCNC(N)=O)ccc31)[C@H](C(=O)N1CCCCCCC1)[C@H]1C(=O)O[C@H](c3ccccc3)[C@H](c3ccccc3)N1[C@@H]2c1ccc(O)cc1, the composite z-score was 0.216.
COc1ccc(C(O)C2C=CC3C(=O)N(c4ccccc4)C(=O)C3N2Nc2ccccc2)cc1OCc1ccccc1 (stereo unspecified) gave a composite z-score of 0.887.
C=CC[C@@H](OC(=O)Nc1ccc(OC)cc1)c1ccc(OCCO)cc1 showed a composite z-score of -3.
O=C1O[C@@H](c2ccccc2)[C@@H](c2ccccc2)N2[C@@H](c3ccc(O)cc3)[C@]3(C(=O)Nc4ccccc43)[C@@H](C(=O)Nc3nc4ccccc4s3)[C@H]12 showed a composite z-score of 0.325.
In the case of COCCCNC(=O)[C@]1(Cc2ccccc2N=[N+]=[N-])N=C(c2ccc(OCCCO)cc2)O[C@@H]1c1ccccc1N=[N+]=[N-], the composite z-score is reported as 0.605.
O=C1OC[C@@H](c2ccccc2)N2CC(/C=C/c3ccccc3)=CC12 (stereo partly specified) was tested, and the composite z-score was -1.31.
With CC(C)CNC(=O)[C@@]1(c2ccc([N+](=O)[O-])cc2)CC(=O)N(C2CCCCC2)[C@@H]1c1ccc(CO)cc1I the composite z-score was 0.0482.
COCCOC(=O)N1C(=O)[C@@]2(c3cc(C#Cc4ccc(OC)cc4)ccc31)[C@H](C(=O)N1CCCCCCC1)[C@H]1C(=O)O[C@H](c3ccccc3)[C@H](c3ccccc3)N1[C@@H]2c1ccc(O)cc1 gave a composite z-score of 0.864.
For COCCCNC(=O)[C@]1(Cc2ccccc2CN=[N+]=[N-])N=C(c2ccc(OCCCO)cc2)O[C@@H]1c1ccccc1, the composite z-score was 0.311.
In the case of C=CCC(OC(C)=O)[C@@H]1[C@@H](N(Cc2cc3ccccc3o2)C(=O)Cc2ccc(F)cc2)c2cc(OCCCO)ccc2N1C(=O)c1ccc2ccccc2n1 (stereo partly specified), the composite z-score is reported as -0.226.
In the case of CCN(CC)c1ccc(N2CC=CC34O[C@@H]5/C=C\CCC(C)OC(=O)C5[C@H]3C(=O)N(CCO)[C@@H]4C2=O)cc1 (stereo partly specified), the composite z-score is reported as -1.25.
CCOC(=O)C[C@H]1[C@H](OC(=O)Cc2ccc3c(c2)OCO3)[C@@H](NC(=O)Cc2ccc(OC)cc2)c2cc(OCCCO)ccc2N1C(=O)c1ccccc1 was tested, and the composite z-score was 0.426.
